A selection: hits, their analogues and other compounds. The true share with any hit is near 3%.
GCN5L2 inh – GCN5L2 (KAT2A) acetyltransferase inhibition; Q92830; GCN5L2 HAT assay, ThioGlo1 CoA-SH fluorescence; Potency, µM (doses to about 58.9 µM), for inactives: top-dose activity change, negative = inhibition, usual class: inhibitors; 0.21% of 390,000 active; AID 504327; further: on the % scale 0 is the no-effect control and ±100 the full control effect
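Compounds, pin-transferred from DMSO stocks, meet 20nM GCN5L2 for 15 min before the reaction begins with H3(1-25) peptide (75uM) and acetyl-CoA (70uM). Thiol-reactive ThioGlo1 reports CoA release over 20 min at room temperature.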
VDR inh – vitamin D3 receptor (human) inhibition. 0.93% of 400,000 active. VDR-SRC2-3 peptide fluorescence polarization, 2 h. P11473. Potency, µM, for the others: max response, negative = inhibition, most hits filed as inhibitors; further: on the % scale 0 is the no-effect control and ±100 the full control effect
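The screen uses fluorescence polarization to detect compounds that interfere with recruitment of the SRC2-3 coactivator peptide to VDR; plates are read after 2 h at room temperature.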
PLK1 PBD inh – PLK1 (human) polo-box domain binding inhibition; P53350; Plk1 PBD binding of FITC phosphopeptide, fluorescence polarization; Potency, µM, for inactives: max response, negative = inhibition, actives largely listed as inhibitors; 2.8% of 360,000 active; AID 720504; further: series mostly up to about 57 µM; on the % scale 0 is the no-effect control and ±100 the full control effect; nearly all actives have a fitted effect of over 65% in size
Target sequence (P53350 whole entry, looked up, the tested form may be a part): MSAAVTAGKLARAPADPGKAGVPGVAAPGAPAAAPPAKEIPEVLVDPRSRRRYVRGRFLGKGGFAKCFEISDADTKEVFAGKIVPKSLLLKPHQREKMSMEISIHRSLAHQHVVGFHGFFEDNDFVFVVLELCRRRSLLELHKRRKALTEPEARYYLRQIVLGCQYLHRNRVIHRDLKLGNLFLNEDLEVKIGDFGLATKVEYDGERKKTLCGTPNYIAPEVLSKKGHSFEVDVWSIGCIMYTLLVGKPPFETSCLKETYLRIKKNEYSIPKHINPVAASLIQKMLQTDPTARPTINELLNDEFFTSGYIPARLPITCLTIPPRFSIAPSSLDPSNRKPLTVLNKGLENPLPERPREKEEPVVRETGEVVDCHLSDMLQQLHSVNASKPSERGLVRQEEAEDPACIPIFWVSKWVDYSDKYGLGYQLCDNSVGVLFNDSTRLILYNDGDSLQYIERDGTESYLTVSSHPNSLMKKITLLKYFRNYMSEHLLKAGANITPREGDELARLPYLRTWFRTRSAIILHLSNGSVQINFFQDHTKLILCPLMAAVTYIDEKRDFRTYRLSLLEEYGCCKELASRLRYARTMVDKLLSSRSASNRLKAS
USP1-UAF1 inh – USP1/UAF1 (human) deubiquitinase inhibition. O94782. recombinant USP1/UAF1, Ub-Rhodamine cleavage fluorescence. Potency, µM (highest dose often 57.1 µM), inactives show at the top dose activity change, negative = inhibition, actives largely listed as inhibitors. 0.23% of 390,000 active. AID 743255; further: on the % scale 0 is the no-effect control and ±100 the full control effect; nearly all actives have a fitted effect of over 60% in size
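1 nM enzyme complex + cpd, 15 min RT; start with Ub-Rho 150nM final; kinetic fluorescence ex 480/em 540, 6 reads q60 s. Buffer 50mM HEPES pH 7.8, 0.5mM EDTA, 0.1 mg/ml BSA, 1mM TCEP, 0.01% Tween-20.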
TSG101-PTAP inh – blocks PTAP/TSG101 interaction to inhibit HIV-1 budding. Q99816. Fluorescence polarization, FITC-PTAP peptide / Tsg101 binding. Potency, µM (series often up to 115 µM), for inactives: top-dose activity change, negative = inhibition, actives largely listed as inhibitors. 340,000 tested, under 10 active. AID 493005; active means well fitted inhibition curve with a large enough effect in the main read-out, with a control signal flat, not every such curve was filed as active; inconclusive means small, poorly fitted or top-dose-only effect, or effect the other way, or a change in a side signal; inactive means no such curve, though single readings can be large or run the other way; further: % of control where 0% means no effect
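Compounds were pin-transferred onto Tsg101 binding domain (10 uM final) in HEPES pH 7.5 buffer, then FITC-PTAP peptide was added at 50 nM final. After 20 min at RT, polarization reported peptide displacement across a qHTS concentration series.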
Active calls of the source: *; ? = inconclusive; . = no result shown; ! = repeats disagree; [ ] = dose if it differs, or a comment. Unless noted, the call rests on the fitted dose curve; in most records, active means well fitted curve in the direction sought with a large enough effect; inconclusive means small, poorly fitted or top-dose-only effect, or another doubt; inactive means no such curve, though single readings can be large; an effect the other way counts as inactive or inconclusive. Potency means the concentration at half of the fitted maximal effect.

SMILES	GCN5L2 inh	VDR inh	PLK1 PBD inh	USP1-UAF1 inh	TSG101-PTAP inh
COc1ccc(-n2nc(C(=O)NCC(=O)N3CCOCC3)c3ccccc3c2=O)c(OC)c1	-3.8%	-11.1%	2.2%	?	-5.9%
O=[N+]([O-])c1ccccc1COc1ccc(Cl)c2cccnc12	-5.6%	-19.8%	23.8µM*	-20.6%	2.6%
CCOc1ccc2nc(Cl)c(C3CC(c4ccc(C)cc4)=NN3C(=O)CCC(=O)O)cc2c1 (stereo unspecified)	-4.6%	-21.6%	.	?	.
CCN(CC)C(=O)CN1C(=O)/C(=C/c2ccccc2)SC1=S	4.3%	?	26.7µM*	-19.1%	-6.3%
CC(C)c1nnc(NC(=O)c2cccc(NC(=O)C(F)(F)F)c2)s1	-0.7%	1.2%	21.2µM*	-19.3%	-1.2%
CCc1nc2nc(C)cc(Nc3ccc(OC)cc3OC)n2n1	-6.5%	-12.8%	.	-1.6%	.
CCOc1cc2[nH]c(=O)n(Cc3ccc(C(=O)N4CCN(c5cccc(Cl)c5)CC4)cc3)c(=O)c2cc1OCC	-0.5%	-2.4%	.	4.2%	.
Cc1cc(C)nc(Nc2n[nH]c(COc3ccccc3)n2)n1	-1.0%	?	3.36µM*	-6.2%	0.1%
Cc1nnc(NC(=O)c2nc(S(=O)(=O)Cc3ccccc3C)ncc2Cl)s1	-1.7%	35.5µM*	?	-23.4%	-0.9%
COC(=O)C1=C(C)N(Cc2ccc(C)cc2)C(=O)/C1=C\c1cc(OC)c(OC)c(OC)c1	-7.3%	50.1µM*	-5.0%	-25.3%	-3.0%
COc1ccc(-c2cn(-c3ccc(C)c(Cl)c3)c(=S)[nH]2)cc1OC	2.1%	21.9%	26.7µM*	-5.3%	-8.2%
Cc1cc(NC(=O)CSc2ccc(F)cc2)no1	-6.9%	-19.4%	-1.5%	-6.8%	-2.1%
O=C(CCC(=O)Nc1ccccc1)NNS(=O)(=O)c1ccc(Cl)cc1	-12.3%	-15.8%	18.9µM*	-14.5%	1.2%
COC(=O)C1=C(N)OC2=C(C(=O)CC(C)(C)C2)C1c1ccoc1 (stereo unspecified)	-4.4%	-20.8%	4.74µM*	-7.9%	-2.0%
CC(C)=CC[C@@H](O)C1=CC(=O)c2c(O)ccc(O)c2C1=O	25.1µM*	1.78µM*	.	.	.
COc1cc(NCCCCCCN)c2ncccc2c1OC	.	-16.0%	?	8.91µM*	-2.7%
Cc1cc(C)c(C)c(S(=O)(=O)N2C(=S)NC(=O)C2C(C)C)c1C (stereo unspecified)	-3.4%	-11.4%	26.7µM*	-20.0%	-0.7%
C/C(=N/NS(=O)(=O)c1cccc([N+](=O)[O-])c1)c1ccncc1	-4.6%	28.2µM*	2.99µM*	-18.4%	-4.2%
O=C1NC(=O)C(c2ccccc2[N+](=O)[O-])=C1Nc1ccc(O)c(Cl)c1	?	44.7µM*!	-15.3%	-16.6%	-5.6%
COc1ccc(OCC(=O)NCc2ccc3c(c2)CCN3C(=O)c2cccc(C)c2)cc1	-9.8%	22.0%	.	-22.0%	.
Cc1cccc(C2=N[C@@H](CC(C)C)CO2)c1	-26.0%[135 µM]	2.7%	.	.	.
COC(=O)c1ccc(Nc2ncnc3c2nc2n3CCCC2)cc1	-11.8%	-0.2%	.	-25.8%	.
CC(=O)c1cccc(NC(=O)Nc2nnc(N3CCCC3)s2)c1	-3.8%	-2.3%	.	0.3%	.
COc1cccc(/C=C2\SC(=O)N(CCC(=O)N3CCC(C(=O)O)CC3)C2=O)c1	-28.7%	-4.0%	-6.4%	-22.6%	-4.4%
C=CCNc1nc2c3ccccc3n(C(C)=O)c2s1	-3.2%	-29.0%	26.7µM*	?	-5.5%
SMILES	GCN5L2 inh	VDR inh	PLK1 PBD inh	USP1-UAF1 inh	TSG101-PTAP inh
O=C(Cc1cc(C(F)(F)F)cc(C(F)(F)F)c1)Nc1c(-c2ccccc2)[nH][nH]c1=O	.	.	-11.8%	.	.
C=CCOc1c(Cl)cc(CNCCCN2CCOCC2)cc1OC	2.9%	?	21.2µM*	-10.7%	-0.5%
Cc1cc(C)c2nc(-c3ccccn3)cc(C(=O)Nc3ccc(S(=O)(=O)Nc4cc(C)on4)cc3)c2c1	?	?	21.2µM*	?	-5.1%
COc1cc(/C=C2\SC(=S)N(CCC(=O)Nc3ccc(O)cc3)C2=O)cc(OC)c1OC	-10.2%	-21.3%	29.9µM*	-10.2%	0.8%
O=c1c2cn[nH]c2nc(SCc2cc(=O)n3cc(Br)ccc3n2)n1-c1ccc(Br)cc1	-10.8%	-6.2%	21.2µM*	-0.6%	0.8%
COc1ccc(CNC(=S)Nc2ccccc2C)cc1	-12.2%	-24.1%	16.8µM*	-18.2%	1.6%
O=C1NC(=O)c2c1c(-c1ccccc1)cc1[nH]c3ccc(O)cc3c21	4.0%	-2.6%	.	.	.
N#CC(=C=[N-])c1nc2ccccc2nc1-[n+]1ccccc1	-2.0%	?	26.7µM*!	-3.3%	-8.5%
CC(NC(=O)NC(=O)c1cccc(Cl)c1)c1ccccc1 (stereo unspecified)	-1.4%	5.5%	-10.6%	-15.6%	-6.5%
CSc1ncnc2c1ncn2CCCN1CCN(Cc2c(C)cc(C)cc2C)CC1	.	.	5.6%	-2.6%	.
COc1cc(C2Nc3cccc4cccc(c34)N2)ccc1OC(C)=O	-18.8%	-22.2%	26.7µM*	-25.2%	-6.8%
CC1=CC(=NOC(=O)/C=C/c2ccccc2)C=C(C)C1=O	-16.7%	?	18.9µM*	-11.0%	-3.3%
CN(Cc1ccco1)c1ccnc(-c2cccc(NS(C)(=O)=O)c2)n1	-14.0%	?	.	.	.
CC(=O)c1cccc(OCc2cc(C(=O)N(C)CCc3ccccn3)no2)c1	0.5%	-13.4%	-18.0%	-3.6%	-3.1%
Cc1cccc(C(=O)Nc2nnc(S(=O)(=O)N(C)Cc3ccco3)s2)c1	-7.0%	89.1µM*!	?	-10.5%	-2.1%
COCCn1c(=O)c(-c2ccc(F)cc2)nc2cnc(N(C)C)nc21	-9.7%	-0.4%	.	.	.
O=C(CN1CCN(S(=O)(=O)c2ccc(Br)s2)CC1)NCC1CCCCC1	.	.	-4.7%	-2.5%	.
Fc1ccc(Nc2ncncc2-c2ccoc2)cc1	-12.7%	31.6µM*	.	.	.
CC(C)N1CCc2c(sc(NC(=S)NC(=O)c3ccccc3)c2C#N)C1	35.8%	-9.5%	?	-5.2%	3.4%
Cc1ccc(S(=O)(=O)/N=C2\C=C(Nc3cccc(C(=O)O)c3)C(=O)c3ccccc32)cc1	-19.6%	-1.1%	59.7µM*	14.1µM*	-0.1%
c1cc2c(cc1-c1csc(NNC3=NCCCCC3)n1)OCCO2	?	?	18.9µM*	-12.6%	-0.5%
CSc1ccc(C(O)c2ncc(-c3cccc(F)c3)[nH]2)cc1 (stereo unspecified)	.	.	2.9%	.	.
Cc1cc(C)c2c(=O)n(CC(=O)NCCCN3CCOCC3)sc2n1	17.8µM*	?	1.5µM*	-18.3%	-4.6%

Screens (PubChem BioAssay)
